AmpC no deterg: AmpC beta-lactamase inhibition without detergent; P00811; AmpC nitrocefin hydrolysis, absorbance 480 nm, 0.0001% Triton; Potency, µM (doses to about 57.1 µM), actives largely listed as inhibitors; hit rate 0.52% among 330,000; note: nearly all actives have a fitted effect of over 20% in size
Target sequence (P00811 whole entry, looked up): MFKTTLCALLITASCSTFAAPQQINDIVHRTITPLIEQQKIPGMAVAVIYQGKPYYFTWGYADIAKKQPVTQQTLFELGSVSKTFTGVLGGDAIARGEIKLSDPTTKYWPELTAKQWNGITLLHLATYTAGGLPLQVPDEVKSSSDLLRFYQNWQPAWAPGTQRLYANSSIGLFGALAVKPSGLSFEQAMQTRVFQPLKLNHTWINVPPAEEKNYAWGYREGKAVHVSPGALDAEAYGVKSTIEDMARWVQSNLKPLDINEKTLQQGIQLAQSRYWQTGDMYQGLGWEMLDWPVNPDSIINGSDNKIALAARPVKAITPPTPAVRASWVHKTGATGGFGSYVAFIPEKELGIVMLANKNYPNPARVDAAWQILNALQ
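20 mM phosphate pH 7.0 + 0.01% (detergent screen) or 0.0001% Triton X-100; 5.3 nM AmpC reagent; cpd preinc 15 min RT; nitrocefin (800 uM stock) to start; A480 q20 s × 4 min; Activity was normalised to no-enzyme and no-compound control wells.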
Cycloheximide cs: counter-screen hit for Shiga toxin inhibitors, cycloheximide; AID 2314; cell reporter, cycloheximide protein synthesis inhibition counterscreen; hit rate 12% among 300,000; max response, %; in the data active = max response mostly above about 13%, no sharp cut-off; inactive = mostly below about 14%; note: read at 38.3 µM for the half of the compounds with a filed dose
Shiga inhibitor: blocks Shiga toxin action in Vero cells; Vero cells, Shiga toxin protein synthesis inhibition reporter; inhibition, % at 38.7 µM; hit rate 9.2% among 290,000; in the data active = inhibition mostly above about 28%, no sharp cut-off; inactive = mostly below about 43%
AmpC detergent: inhibitors of E. coli AmpC beta-lactamase with detergent. AmpC hydrolysis of nitrocefin, absorbance 480 nm, 0.01% Triton. Potency, µM (series often up to 114 µM), usual class: inhibitors. hit rate 0.041% among 370,000. AID 485294; note: nearly all actives have a fitted effect of over 25% in size
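20 mM phosphate pH 7.0 + 0.01% (detergent screen) or 0.0001% Triton X-100; 5.3 nM AmpC reagent; cpd preinc 15 min RT; nitrocefin (800 uM stock) to start; A480 q20 s × 4 min; Activity was normalised to no-enzyme and no-compound control wells.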
NS1 inh: blocks influenza NS1 protein function. hit rate 0.4% among 270,000. Potency, µM (series often up to 46.1 µM). AID 2326; calls by dose curve; note: actives are rising curves; nearly all actives have a fitted effect of over 50% in size
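In this qHTS, NS1 from influenza A is expressed in budding yeast, where it slows growth. Cells are switched from glucose to 2% galactose medium (pH 6.0, -URA), treated with compound, and growth recovery is read at OD600.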
Hits are given with their value; n = inactive; u = inconclusive; x = not tested or not shown; ! = a repeat was not active; [ ] = remark or other dose. The full list was thinned out, with hits kept by preference. Unless noted, calls come from the whole dose curve; as a rule, active = well fitted curve in the direction sought with a large enough effect; inconclusive = small, poorly fitted or top-dose-only effect, or another doubt; inactive = no such curve, though single readings can be large; an effect the other way counts as inactive or inconclusive.

SMILES	AmpC no deterg	Cycloheximide cs	Shiga inhibitor	AmpC detergent	NS1 inh
O=S(=O)(c1ccc(Br)s1)N1CCN(CCc2ccccc2)CC1	n	x	x	u	x
CCc1ccc2oc(-c3cccc(NC(=O)c4cccnc4)c3)nc2c1	n	34	66	n	n
COc1ccccc1C(=O)NCCC(=O)N(C)CC(=O)Nc1ccc(N2CCOCC2)cc1	u	x	x	n	x
O=c1c(-c2ccc(F)cc2)coc2cc(O)ccc12	n	32	114	n	n
Cc1ccc(O)c(C2=Nc3ccccc3N=C(c3cccc([N+](=O)[O-])c3)C2)c1	n	38	67	n	x
O=C(Nc1ncc(Cc2ccccc2)s1)C1CCCO1 (stereo not drawn)	n	33.8	63.5	u	n
COc1cc(OC)c(NC(=S)NCc2ccc(F)cc2)cc1Cl	n[2.29 µM]	n	n	n	n
Cc1ccccc1CN1CCc2cc([N+](=O)[O-])ccc21	n	n	n	n	n
O=C(NC1CCCCC1)N1CCc2ccccc21	n	27.9	46.9	u	n
CC(C)=CCC/C(C)=C/CO	x	x	x	x	n
CCC(C)(C)c1ccc(Oc2cccc(C(=O)O)c2)cc1	n	39	163	n	n
COc1ccc(-c2nc3ccccc3n2Cc2ccccc2)cc1	n	25.2	n	n	n
COCCNC(=O)CSc1nc(-c2ccccc2)[nH]c1-c1ccc(OC)cc1	x	x	x	n	x
Cc1ccc(-c2nc3ncccn3c2Nc2ccc3c(c2)OCO3)o1	n	20	n	n	n
N#C/C(=C\c1ccc2c(c1)OCO2)C(N)=S	n	n	n	n	n
Cc1ccc(-c2noc(CCC(=O)NC3CCCC3)n2)cc1	n	n	n	n	n
O=C(NCCCN1CCCC1=O)c1cc2c(s1)CCCCC2	n	49	73	n	n
CCCn1c2ccc(C)cc2c2n[nH]c(=S)nc21	n	n	n	n	n
Cc1ccc(C)c(S(=O)(=O)ON2C(=O)c3ccccc3C2=O)c1	n	n	n	50.1µM	n
CC1CC(C)CN(CCCNC(=O)c2ccc3nc(N4CCCCC4)sc3c2)C1 (stereo not drawn)	n	16.8	15.4	u	n
COC(=O)CCCN1C(=O)NC(c2ccc(-c3ccccc3)cc2)C(C(=O)OCc2ccccc2)=C1C (stereo not drawn)	n	x	x	x	x
CCOc1ccccc1NC(=O)c1nnn(CC(=O)Nc2ccc3c(c2)OCO3)c1N	u	n	n	n	n
O=C(N/N=C/c1cccc(O)c1)c1cc(-c2ccc3c(c2)OCO3)n[nH]1	u	10	n	n	n
CN1[C@@H]2CC[C@@H]1CC(OC(=O)[C@H](CO)c1ccccc1)C2 (stereo partly drawn)	x	n	n	x	x
O=C(NCCCn1ccnc1)Nc1ccc2c(c1)OCO2	n	39	76	n	n
SMILES	AmpC no deterg	Cycloheximide cs	Shiga inhibitor	AmpC detergent	NS1 inh
CC(C)Cc1nnc(NC(=O)c2cc([N+](=O)[O-])ccc2N2CCOCC2)s1	n	18.9	n	n	n
Oc1ccc2ccccc2c1C=NC1CCCCC1	n	n	n	n	x
O=C(NCCN1CCOCC1)Nc1ccc(Cl)cc1	n	13.1	n	n	n
Cc1ccccc1C(=O)N/N=C/c1ccc([N+](=O)[O-])s1	n	n	n	u	n
COc1ccc(-n2c(=O)c3ccccc3n(Cc3ccc(F)cc3Cl)c2=O)cc1OC	x	x	x	n	x
COc1ccc(C(=O)Nc2nc3ccccc3s2)c(OC)c1	n	n	n	n	n
CCOC(=O)c1ccc(-c2cc(C)no2)[nH]1	n	n	42	n	n
CC(C)CNC(=O)c1cc(-c2ccc3c(c2)OCO3)on1	n	39	74	n	n
Cc1ccc(C(c2sc3nc(-c4ccco4)nn3c2O)N2CCCC2)cc1 (stereo not drawn)	x	x	x	n	x
Cc1ccc(NC(=O)CSc2nc3ccccc3nc2N2CCCC2)cc1	n	21	33	n	n
Cn1cnc(S(=O)(=O)N2CCCC(C(=O)NCc3ccc(F)cc3)C2)c1 (stereo not drawn)	x	x	x	n	x
O=C(Nc1ccc(Br)cc1)c1cc(-c2ccncc2)nc2ccccc12	n	x	x	x	x
Cc1ccc(NC(=O)N2CCN3CCCCC3C2)cc1C (stereo not drawn)	x	x	x	n	x
O=C1C(c2ccccc2)SC(=Nc2ccccc2)N1S(=O)(=O)c1ccccc1 (stereo not drawn)	n	30	n	n	n
Cc1ccc(NC(=O)COC(=O)Cn2ccc(=O)[nH]c2=O)cc1C	n	x	x	x	x
Clc1cccc(N2CCN(c3nc4ccccc4c4nc(-c5cccnc5)nn34)CC2)c1	x	x	x	n	x
CCC(C(=O)NCCCN1CCOCC1)n1c2ccccc2c2nc(=O)cc(C)n21 (stereo not drawn)	n	n	n	u	n
FC(F)(F)c1cccc(N2CCc3cn[nH]c32)c1	n	23	32	n	n
